In PubChem BioAssay AID1423 (NMMLSC, 2008):
The campaign covered roughly 220,000 compounds. About 750 (0.34%) were called active. Rule as the data show it: active = response below about 60% or above about 140%; inactive = in between. The list comes from a sample in which actives are over-represented; it also holds similar structures and randomly drawn compounds.

Each compound was assayed against Guanine nucleotide-binding protein G(o) subunit alpha (Homo sapiens) (UniProt P09471) (assay: compounds changing RGS8 association with Galphao – biochemical, multiplexed bead flow cytometry, primary screen (AID 1423;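 also: Galphao activated as the GDP aluminium fluoride complex binding bead-coupled RGS8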)). Conditions: at 10 µM, actives lie on both sides.
Guanine nucleotide-binding protein G(o) subunit alpha (Homo sapiens), sequence (P09471 whole entry, looked up): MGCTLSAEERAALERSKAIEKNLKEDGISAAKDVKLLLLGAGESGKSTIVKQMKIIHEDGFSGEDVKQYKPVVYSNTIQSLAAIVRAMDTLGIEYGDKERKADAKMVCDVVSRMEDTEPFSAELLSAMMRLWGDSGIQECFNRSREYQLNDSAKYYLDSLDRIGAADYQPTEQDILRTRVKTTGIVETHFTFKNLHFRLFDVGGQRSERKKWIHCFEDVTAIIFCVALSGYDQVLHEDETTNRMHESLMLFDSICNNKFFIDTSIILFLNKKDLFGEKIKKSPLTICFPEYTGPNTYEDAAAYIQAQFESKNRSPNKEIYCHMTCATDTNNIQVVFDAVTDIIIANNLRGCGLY
With `Cc1cccc(C)c1OCC(O)CN1CCCCC1` (stereo not drawn) the response (percent of control binding) was 99.3% (inactive). With `CCCC(=O)N=c1sc2cccc(F)c2n1C` the response (percent of control binding) was 37.2% (active). In the case of `O=C(NCCCN1CCOCC1)c1ccccc1NS(=O)(=O)c1ccc(Br)cc1`, the response (percent of control binding) is reported as 99.3% (inactive). In the case of `Cc1ncn2cc(-c3ccc(Cl)cc3Cl)[nH]c(=O)c12`, the response (percent of control binding) is reported as 102% (inactive). For `CC(NC(=O)CCC(=O)N1CCN(S(=O)(=O)c2ccc(Cl)cc2)CC1)c1ccccc1` (stereo not drawn), the response (percent of control binding) was 101% (inactive). In the case of `CC1(C)C2CC=C(/C=N/NC(=O)c3ccc(Cl)cc3)C1C2` (stereo not drawn), the response (percent of control binding) is reported as 105% (inactive). With `COc1ccc(/C(O)=C2\C(=O)C(=O)N(Cc3ccco3)C2c2ccc(OC)cc2OC)cc1` (stereo not drawn) the response (percent of control binding) was 98.3% (inactive). With `O=C(Oc1cccc(N2C(=O)C3C4c5ccccc5C(c5ccccc54)C3C2=O)c1)c1ccco1` (stereo not drawn) the response (percent of control binding) was 102% (inactive). With `Clc1ccc(Nc2ncnc3c2nnn3Cc2ccccc2)cc1` the response (percent of control binding) was 99.3% (inactive). With `CC(OC(=O)c1ccc2ccccc2n1)C(=O)c1ccccc1` (stereo not drawn) the response (percent of control binding) was 103% (inactive). In the case of `CCOC(=O)C1CCCN(C(=O)/C=C/c2ccc(OC)cc2)C1` (stereo not drawn), the response (percent of control binding) is reported as 100% (inactive). `COc1cccc(C(=O)NCCSc2ccc(Br)cc2)c1` was tested, and the response (percent of control binding) was 20.7% (active). In the case of `Cc1cc(=O)oc2cc(OCCC[n+]3ccccc3)ccc12`, the response (percent of control binding) is reported as 101% (inactive). With `Cc1cccc(C(=O)NNC(=O)c2cccc([N+](=O)[O-])c2)c1` the response (percent of control binding) was 101% (inactive). In the case of `COc1ccc(COCC(O)CN2CCC(C(N)=O)CC2)cc1` (stereo not drawn), the response (percent of control binding) is reported as 104% (inactive). `CCNC(=O)NC(=O)C(C)OC(=O)C1CCN(S(=O)(=O)c2ccccc2F)CC1` (stereo not drawn) was tested, and the response (percent of control binding) was 106% (inactive). `CC(C)NC(=O)c1ccc(Sc2ccccc2)c([N+](=O)[O-])c1` was tested, and the response (percent of control binding) was 103% (inactive). `COc1cccc(C(=O)NNC(=O)c2ccccc2Br)c1` was tested, and the response (percent of control binding) was 107% (inactive). For `O=C(Nc1ccn(Cc2ccccc2)n1)c1cccc(F)c1`, the response (percent of control binding) was 103% (inactive). In the case of `CCN(CC(=O)NCc1cccs1)C(=O)c1ccccc1F`, the response (percent of control binding) is reported as 99.2% (inactive). In the case of `O=C(NCc1ccc(F)cc1)C1CCC(CNc2c(N3CCOCC3)c(=O)c2=O)CC1` (stereo not drawn), the response (percent of control binding) is reported as 8.33% (active). For `COc1ccc(NC(=S)NCC2CCN(c3ccc(OC)cc3)C2)cc1` (stereo not drawn), the response (percent of control binding) was 97.5% (inactive). `CC(C)(C)C(=O)NNC(=O)c1ccc(Oc2cc(Cl)cc(Cl)c2)o1` was tested, and the response (percent of control binding) was 104% (inactive). For `CCOC(=O)CNc1nc2ccccc2n2c(C)nnc12`, the response (percent of control binding) was 99.9% (inactive). With `NC(=O)CSc1c[nH]c2ccccc12` the response (percent of control binding) was 27.5% (active). `COc1ccc(OC)c(/C=N/NC(=O)CSc2nnc(C)n2-c2ccccc2)c1` was tested, and the response (percent of control binding) was 95.2% (inactive). `O=C(COc1nc2ccccc2nc1N1CCOCC1)NCC(F)(F)F` was tested, and the response (percent of control binding) was 86% (inactive). In the case of `COc1ccc(CCC(=O)OCC(=O)Nc2ccc(C)c(S(=O)(=O)N(C)C)c2)cc1`, the response (percent of control binding) is reported as 57.7% (active). For `CC1=CC2=NC(=O)/C(=C/c3coc4ccccc4c3=O)C(=N)N2O1`, the response (percent of control binding) was 108% (inactive). For `Cc1ccc(NCc2n[nH]c(=S)n2-c2ccccc2)cc1Cl`, the response (percent of control binding) was 99.7% (inactive). `O=C(COC(=O)c1ccc[nH]c1=O)Nc1ccc2c(c1)OC(F)(F)O2` was tested, and the response (percent of control binding) was 104% (inactive). With `CCCCN1CCNC1=S` the response (percent of control binding) was 99.3% (inactive). For `COc1ccc(C(=O)NNS(=O)(=O)c2ccc(C)cc2)cc1`, the response (percent of control binding) was 101% (inactive). In the case of `COC(=O)C1=C(C)NC(=O)/C1=C/c1ccc(CNS(=O)(=O)c2ccc(C)cc2)o1`, the response (percent of control binding) is reported as 91% (inactive). `S=C1NC(c2ccccc2)=NCN1c1ccc(Br)cc1` was tested, and the response (percent of control binding) was 106% (inactive). With `COc1ccc(CC(=O)N[C@@H](CCSC)c2nc3ccccc3[nH]2)cc1` the response (percent of control binding) was 106% (inactive). `Cn1c(=NC(=O)c2ccco2)sc2cccc(F)c21` was tested, and the response (percent of control binding) was 103% (inactive). For `O=C(COC(=O)/C(=C/c1cccs1)c1cccs1)NCc1ccccc1Cl`, the response (percent of control binding) was 85.8% (inactive). With `CC(C)CCNC(=O)C1CCC(CNc2c(N3CCC(C)CC3)c(=O)c2=O)CC1` (stereo not drawn) the response (percent of control binding) was 99.2% (inactive). With `Cc1ccc(NC(=O)NCC(c2cccnc2)N2CCOCC2)cc1` (stereo not drawn) the response (percent of control binding) was 103% (inactive). With `CCCC(=O)n1nc(-c2ccccc2)nc1N` the response (percent of control binding) was 20.9% (active). For `O=C(CN1CCCCC1)N1c2ccccc2Sc2ccc(C(F)(F)F)cc21`, the response (percent of control binding) was 22.7% (active). In the case of `CC(=O)c1cc2c(cc1NC(=O)CN1CCCCCC1)OCO2`, the response (percent of control binding) is reported as 111% (inactive). For `Cn1cc(-c2ccccc2)cc(C#N)c1=O`, the response (percent of control binding) was 103% (inactive). For `CC(=O)c1ccc(N=C2SCCCN2C(=O)C2CCCCC2)cc1`, the response (percent of control binding) was 95.4% (inactive). For `COC(=O)C1=C(C)N(c2ccc(C)cc2)/C(=C/c2ccc(O)cc2)C1=O`, the response (percent of control binding) was 99.9% (inactive). `C[C@H](NC(=O)c1ccccc1Cl)C(=O)OCCOc1cccc(Cl)c1` was tested, and the response (percent of control binding) was 105% (inactive). In the case of `Cc1ccc(NC(=O)/C(=C/c2ccc([N+](=O)[O-])cc2)NC(=O)c2ccccc2)cc1`, the response (percent of control binding) is reported as 106% (inactive).
